Data on seven molecules can be found in PubChem BioAssay (Tox21).

The nature of test [1]: qHTS assay to test for compound auto fluorescence at 535 nm (green) in HEK293 cells (AID 720680). A general note: Quantitative high-throughput screening tests each substance at several concentrations.
The nature of test [2]: qHTS assay to test for compound auto fluorescence at 460 nm (blue) in HEK293 cell free culture (AID 720681). The method in brief: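 Blue fluorescence (Ex 405/Em 460 nm, triamterene-equivalent) was read immediately after pin transfer of compound or DMSO into medium (DMEM, 10% FBS) without cells.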
The nature of test [3]: qHTS assay to test for compound auto fluorescence at 535 nm (green) in HEK293 cell free culture (AID 720682). The method in brief: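 No cells present: wells hold DMEM supplemented with 10% FBS, into which compound or vehicle is pinned. Green emission is then recorded (485 nm excitation, 535 nm emission) and scaled to fluorescein.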
Test [4] can be described thus: qHTS assay to test for compound auto fluorescence at 590 nm (red) in HEK293 cell free culture (AID 720683). The method, boiled down: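 Red-channel autofluorescence of compounds in culture medium (DMEM, 10% FBS), no cells, measured at 540/590 nm. Rose Bengal sodium is the reference fluorophore for equivalence.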
A short description of test [5]: qHTS assay to test for compound auto fluorescence at 590 nm (red) in HepG2 cell free culture (AID 720684). The method, boiled down: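 Steps: dispense MEM/10% FBS medium, no cells; pin compound or DMSO vehicle; read red channel, Ex/Em 540/590 nm. Output given as Rose Bengal sodium equivalents.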
Test [6] in a line: qHTS assay to test for compound auto fluorescence at 460 nm (blue) in HepG2 cell free culture (AID 720685). The method in brief: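 Compound (23 nL) or DMSO pinned into cell-free MEM with 10% FBS; blue fluorescence read at 405/460 nm excitation/emission, expressed as auto-fluorescence equivalency to triamterene.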
Test [7] is described as follows: qHTS assay to test for compound auto fluorescence at 535 nm (green) in HepG2 cell free culture (AID 720686).
Test [8] is described as follows: qHTS assay to test for compound auto fluorescence at 460 nm (blue) in HepG2 cells (AID 720687). The method, boiled down: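 Blue-channel autofluorescence (Ex/Em 405/460 nm, triamterene-equivalent) was measured after 1 hr compound exposure at 37 C, 5% CO2. Cells were HepG2, plated overnight at 37 C in MEM plus 10% FBS.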
The nature of test [9]: qHTS assay to identify small molecule antagonists of the glucocorticoid receptor (GR) signaling pathway - cell viability counter screen (AID 720693). Note: nearly all actives have a fitted effect of over 55% in size.
Test [10] is described as follows: qHTS assay for identifying genotoxic compounds that show differential cytotoxicity against isogenic chicken DT40 cell lines with known DNA damage response pathways - wild type cell line (AID 743012). Note: nearly all actives have a fitted effect of over 60% in size. Note: potency is the fitted concentration of half-maximal effect. The method in brief:
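First, wild type DT40 cells were plated at 300 per well and equilibrated about 0.5 h at 37 C/5% CO2. Next, compounds in DMSO were added and exposure lasted 40 h. Finally, CellTiter-Glo was added for 30 min at room temperature and luminescence recorded.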

A short description of test [11]: qHTS assay for identifying genotoxic compounds that show differential cytotoxicity against isogenic chicken DT40 cell lines with known DNA damage response pathways - Rev3 mutant cell line (AID 743014). Note: nearly all actives have a fitted effect of over 55% in size. Note: potency is the fitted concentration of half-maximal effect.
Test [12] is described as follows: qHTS assay for identifying genotoxic compounds that show differential cytotoxicity against isogenic chicken DT40 cell lines with known DNA damage response pathways - Rad54/Ku70 mutant cell line (AID 743015). Note: nearly all actives have a fitted effect of over 60% in size. Note: potency is the fitted concentration of half-maximal effect.
The nature of test [13]: qHTS assay to identify small molecule antagonists of the androgen receptor (AR) signaling pathway - cell viability counter screen (AID 743033; note: nearly all actives have a fitted effect of over 45% in size; note: potency is the fitted concentration of half-maximal effect).
The nature of test [14]: qHTS assay to identify small molecule antagonists of the androgen receptor (AR) signaling pathway using the MDA cell line - cell viability counter screen (AID 743041; note: nearly all actives have a fitted effect of over 45% in size; note: potency is the fitted concentration of half-maximal effect). The method in brief:
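Cells were plated at 3,000 per well and left 5 h. Compounds in DMSO were then pinned in, followed by R1881. After 16 h at 37C, CellTiter-Fluor fluorescence gave viability.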

Test [15] in a line: qHTS assay to identify small molecule antagonists of the thyroid receptor (TR) signaling pathway - cell viability counter screen (AID 743064). Note: nearly all actives have a fitted effect of over 50% in size. Note: potency is the fitted concentration of half-maximal effect. The method in brief:
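Rat GH3 pituitary tumor cells stably expressing two TR response elements driving luciferase were plated, rested 4 h, then dosed with library compounds and T3 (1 nM final). After 23.5 h at 37 °C, CellTiter-Fluor was added for 30 min and fluorescence recorded.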

For test [16], the target named is Glucocorticoid receptor (Homo sapiens) (UniProt P04150). In words: qHTS assay to identify small molecule agonists of the glucocorticoid receptor (GR) signaling pathway (AID 720691; active = well fitted activation curve with a large enough effect in the signal ratio in the repeat runs, not every such curve was filed as active; the % refers to the signal ratio). The method, boiled down:
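qHTS in GR-bla HeLa cells: 4 h settling at 37 C/5% CO2, 18 h compound incubation at 37 C, 2 h LiveBLAzer B/G FRET substrate at room temperature, fluorescence intensity measured.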

Test [17] has the same target. In words: qHTS assay to identify small molecule antagonists of the glucocorticoid receptor (GR) signaling pathway (AID 720692; active = well fitted inhibition curve with a large enough effect in the signal ratio in the repeat runs, not every such curve was filed as active; the % refers to the signal ratio; note: potency is the fitted concentration of half-maximal effect). The method in brief:
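Inhibition of glucocorticoid signalling is measured in HeLa cells with a GRE-controlled beta-lactamase reporter; cells are co-treated with compound and 5 nM dexamethasone (final) for 18 h before FRET substrate readout.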

The target of test [18] is Androgen receptor (Homo sapiens) (UniProt P10275). In words: qHTS assay to identify small molecule antagonists of the androgen receptor (AR) signaling pathway (AID 743035; active = well fitted inhibition curve with a large enough effect in the signal ratio in the repeat runs, not every such curve was filed as active; the % refers to the signal ratio; note: potency is the fitted concentration of half-maximal effect). The method in brief:
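Beta-lactamase FRET read (2 h RT incubation with LiveBLAzer B/G) following 16 h of compound plus R1881 treatment of AR-UAS-bla HEK293 cells, which had been pre-incubated 4 h at 37C.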

Test [19] shares this target. Kind of test: qHTS assay to identify small molecule agonists of the androgen receptor (AR) signaling pathway (AID 743036; active = well fitted activation curve with a large enough effect in the signal ratio in the repeat runs, with a control signal flat, not every such curve was filed as active; the % refers to the signal ratio). The method in brief: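 Quantitative HTS of the Tox21 10K library in HEK293 cells bearing a stably integrated UAS-controlled beta-lactamase reporter. Compound exposure lasted 16 h at 37C. Reporter activity was detected by FRET substrate fluorescence after 2 h at room temperature.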

Test [20] has the same target. Kind of test: qHTS assay to identify small molecule antagonists of the androgen receptor (AR) signaling pathway using the MDA cell line (AID 743042; note: nearly all actives have a fitted effect of over 55% in size). The method in brief:
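Antagonist mode: compounds plus R1881 agonist added to MDA-kb2 AR-luc cells, incubated 16 h at 37C. Luciferase reporter luminescence quantified, with multiplexed CellTiter-Fluor readout for cell viability.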

Values joined by “and” are separate entries in the source; they are usually repeats but may differ in a detail not shown here. Equal entries are not always repeated. Records with an inconclusive call do not appear. Some compounds were tested as several samples or in several runs, with calls that do not always agree. Active and inactive are the calls of the source. Unless noted, calls come from the whole dose curve; as a rule, active = well fitted curve in the direction sought with a large enough effect in the repeat runs; inconclusive = weak or mixed curves; inactive = no such curve, though single readings can be large; an effect the other way counts as inactive or inconclusive.

Sequence of Androgen receptor (Homo sapiens) (P10275 whole entry, looked up): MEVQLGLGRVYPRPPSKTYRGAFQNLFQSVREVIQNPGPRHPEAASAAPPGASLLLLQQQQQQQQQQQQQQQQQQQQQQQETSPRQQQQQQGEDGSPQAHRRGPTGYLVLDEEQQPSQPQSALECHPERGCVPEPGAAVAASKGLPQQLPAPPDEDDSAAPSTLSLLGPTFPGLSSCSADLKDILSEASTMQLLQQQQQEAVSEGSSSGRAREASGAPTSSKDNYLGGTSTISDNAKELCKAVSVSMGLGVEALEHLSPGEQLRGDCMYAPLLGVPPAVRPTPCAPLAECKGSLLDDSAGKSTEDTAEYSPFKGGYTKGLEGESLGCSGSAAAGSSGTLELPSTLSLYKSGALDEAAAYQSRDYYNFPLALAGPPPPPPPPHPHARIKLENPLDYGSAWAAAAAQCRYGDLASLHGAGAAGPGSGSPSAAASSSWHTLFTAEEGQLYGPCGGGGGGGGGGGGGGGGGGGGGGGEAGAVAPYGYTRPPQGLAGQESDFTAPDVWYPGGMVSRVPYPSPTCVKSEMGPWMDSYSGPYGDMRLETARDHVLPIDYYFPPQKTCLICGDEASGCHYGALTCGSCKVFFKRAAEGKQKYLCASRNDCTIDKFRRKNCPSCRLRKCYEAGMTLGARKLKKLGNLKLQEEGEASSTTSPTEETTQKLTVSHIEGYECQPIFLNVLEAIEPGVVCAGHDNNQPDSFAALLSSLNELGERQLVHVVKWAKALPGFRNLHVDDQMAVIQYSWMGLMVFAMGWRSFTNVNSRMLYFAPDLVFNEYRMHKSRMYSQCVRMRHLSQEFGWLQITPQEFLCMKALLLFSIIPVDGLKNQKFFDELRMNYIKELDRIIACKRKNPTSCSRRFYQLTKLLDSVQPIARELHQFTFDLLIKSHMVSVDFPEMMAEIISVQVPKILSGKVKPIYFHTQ
Sequence of Glucocorticoid receptor (Homo sapiens) (P04150 whole entry, looked up): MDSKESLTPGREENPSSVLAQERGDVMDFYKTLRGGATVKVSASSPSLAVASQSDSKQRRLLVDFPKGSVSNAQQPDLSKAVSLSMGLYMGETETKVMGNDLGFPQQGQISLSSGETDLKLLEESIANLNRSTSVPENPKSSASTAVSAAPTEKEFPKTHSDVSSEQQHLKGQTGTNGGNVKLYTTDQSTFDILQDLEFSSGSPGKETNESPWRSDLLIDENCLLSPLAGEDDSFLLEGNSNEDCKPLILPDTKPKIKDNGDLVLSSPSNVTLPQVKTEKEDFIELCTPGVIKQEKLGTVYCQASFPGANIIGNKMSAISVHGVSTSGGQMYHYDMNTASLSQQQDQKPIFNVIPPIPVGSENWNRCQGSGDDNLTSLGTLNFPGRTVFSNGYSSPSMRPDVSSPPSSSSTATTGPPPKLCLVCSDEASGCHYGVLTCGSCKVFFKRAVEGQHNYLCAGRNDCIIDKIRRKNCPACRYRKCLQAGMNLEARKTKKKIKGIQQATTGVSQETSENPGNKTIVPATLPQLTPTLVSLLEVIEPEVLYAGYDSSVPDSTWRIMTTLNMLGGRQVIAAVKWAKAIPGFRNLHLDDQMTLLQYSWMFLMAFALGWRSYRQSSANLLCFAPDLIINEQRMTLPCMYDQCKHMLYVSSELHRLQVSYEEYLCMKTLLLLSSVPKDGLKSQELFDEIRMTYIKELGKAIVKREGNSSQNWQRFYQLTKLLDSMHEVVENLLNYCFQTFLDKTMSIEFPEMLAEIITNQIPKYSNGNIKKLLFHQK

`O=S1(=O)OC(c2ccc(O)cc2)(c2ccc(O)cc2)c2ccccc21`: the Potency result in test [1], in [2], in [3], in [4], in test [5] and in test [6] was “inactive” throughout. The Potency entry in test [7], in test [8], in test [9], in [10], in test [11] and in test [13] was “inactive” each time. In addition, the Potency result in [12] was “inactive and 43.3 µM (active)”; in test [14] it was 48.6 µM (active) and 61.1 µM (active); in [15] it was 27.3 µM (active).
Consider `CC(=O)C(=O)O`, for which the Potency result in test [1], in [2], in [3], in [4], in [5] and in test [6] was “inactive” in each case. Further, the Potency entry in test [7], in [8], in [9], in [11], in test [12] and in test [13] was “inactive” each time. Further, the Potency result in [14] and in [15] was “inactive” each time.
As to `CCCCC(CC)C(=O)O` (stereo not drawn), the Potency entry in [1], in [2], in [3], in [4], in test [5] and in test [6] was “inactive” each time. For the same molecule, the Potency result in test [7], in test [8], in [9], in test [13], in [14] and in test [15] was “inactive” in each case.
With `CCCCCCc1ccc(O)cc1O`, the Potency entry in test [1], in test [2], in [4], in test [5], in [6] and in test [7] was “inactive” in each case. Moreover, the Potency entry in test [8], in [16], in [9], in test [13], in [14] and in test [20] was “inactive” in each case. Also, the Potency result is “inactive and 49 µM (active)” in [17]; 48.6 µM (active) in test [10]; 54.6 µM (active) and 38.6 µM (active) in [11]; 21.7 µM (active) in [12]; “inactive and 43.8 µM (active) and 43.6 µM (active)” in test [18]; 54.6 µM (active) and 54.5 µM (active) in test [15]. For the same molecule, in [19], the result was inactive.
Take `CC(C)C(=O)Nc1ccc([N+](=O)[O-])c(C(F)(F)F)c1`: the Potency result in [1], in test [2], in test [3], in test [4], in [5] and in test [6] was “inactive” in each case. The Potency entry in [7], in [8], in test [9], in test [14] and in test [15] was “inactive” throughout. Moreover, the Potency was 13.3 µM (active) and 44.5 µM (active) and 19.3 µM (active) in test [10]; 29.8 µM (active) and 25 µM (active) and 30.6 µM (active) in test [11]; 18.8 µM (active) and 22.3 µM (active) and 19.3 µM (active) in [12]; “inactive and 25.2 µM (active) and 49 µM (active)” in test [13].
On to `CCCCOC(=O)c1ccc(O)cc1`, for which the Potency entry in [1], in test [2], in test [4], in test [5], in [6] and in test [7] was “inactive” in each case. Besides, the Potency entry in test [8], in test [16], in [17], in test [9], in [10] and in [13] was “inactive” each time. Further, the Potency entry in test [18], in test [14], in [20] and in test [15] was “inactive” in each case. The Potency result is “inactive and 61.1 µM (active)” in test [11]; “inactive and 61.1 µM (active)” in test [12]. For the same molecule, the result in test [19] was inactive.
`CS(=O)(=O)OCCCCOS(C)(=O)=O`: the Potency result in test [1], in [2], in test [4], in test [5], in test [6] and in test [7] was “inactive” throughout. Also, the Potency entry in [8], in [9], in [10], in [11], in [12] and in [13] was “inactive” in each case. Also, the Potency result in test [14] and in [15] was “inactive” throughout.
